SMILES strings stand for the structures.

The text below walks through data of PubChem BioAssay.

The test can be described thus: small-molecule binders of probe aNOTCH3, primary screen, biochemical, small-molecule microarray, 635/667 nm fluorescence (AID 1120).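 Also: probe is a biotin-tagged antibody raised against NOTCH3 rather than NOTCH3 protein; score merges spot fluorescence near 667 nm with spot signal to noise.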 Particulars: higher = more signal.
`O=[N+]([O-])c1ccc(C[n+]2ccc3ccc(O)cc3c2)o1` gave a composite z-score of 0.0736.

Molecule `O=C1O[C@@H](c2ccccc2)[C@@H](c2ccccc2)N2[C@@H](c3ccccc3OCCO)[C@]3(C(=O)Nc4ccc(C#CC5=CCCCC5)cc43)[C@@H](C(=O)O)[C@H]12` registered a composite z-score of 0.0563.

Molecule `CCC#CCN(Cc1ccccc1Br)[C@H](/C=C/c1ccccc1)[C@@H](O)Cc1ccccc1` registered a composite z-score of -0.132.

As to `COCCOC(=O)N1C(=O)[C@@]2(c3cc(C#CC4(O)CCCCCC4)ccc31)[C@H](C(=O)N1CCCCCCC1)[C@H]1C(=O)O[C@H](c3ccccc3)[C@H](c3ccccc3)N1[C@@H]2c1ccc(O)cc1`, the composite z-score stood at 0.885.

`C[N+](C)(C)CCCCNC(=O)[C@@H]1C[C@@H]2C(=O)N3CCC[C@H]3C(=O)N2[C@@H]1c1cccc(OCCO)c1`: the composite z-score is -0.199.

On to `C=CCN1C(=O)[C@]2(O[C@H](CCn3cc(CCO)nn3)[C@@H]([Si](C)(C)c3ccc(OC)cc3)[C@@H]2C)c2cc(NC(=O)c3ccc(OC)cc3)ccc21`, for which the composite z-score was found to be 0.141.

The molecule `CO[C@H]1COC(=O)[C@@H](Cc2ccccc2)NC(=O)[C@@H](C)COC(=O)CC=C[C@@H]1C` had a composite z-score of -0.095.

`O=C1C2C=CC(C(O)c3ccccc3)N(n3cnnc3)C2C(=O)N1Cc1ccccc1` (stereo unspecified) yielded a composite z-score of 0.0562.

In turn, `C=C(COC)/C(=C/C[C@@H](OC(=O)c1ccncc1)c1ccc(OCCO)cc1)c1cc(C(=O)OC)ccc1OC` showed a composite z-score of 0.0631.

On to `O=C1C[C@@](C(=O)NCCN2CCOCC2)(c2ccc([N+](=O)[O-])cc2)[C@@H](c2ccc(CO)cc2)N1C1CCCCC1`, for which the composite z-score stood at 0.0597.

For `COc1ccc(NN2C(C(O)c3cc(OC)c(OC)c(OC)c3)C=CC3C(=O)N(C4CCCCC4)C(=O)C32)cc1` (stereo unspecified), the composite z-score was determined as 0.831.
